Screening data from PubChem.
FLuc inh-1 = Firefly luciferase inhibition profiling of diverse chemical library using quantitative high-throughput screening | Luciferin 4-monooxygenase (Photinus pyralis), P08659 | purified P. pyralis luciferase, luminescence, biochemical | Potency, µM (titrated, usually from 115 µM), usual class: inhibitors | actives 2.5% (n = 76,000); note: % is set by controls: 0 for no effect and ±100 for the full control effect; nearly all actives have a fitted effect of over 65% in size
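Biochemical qHTS: compound (6-point titration) added to 10uM D-luciferin plus 10uM ATP in Tris acetate pH 7.5 buffer with Mg, Tween-20 and BSA, then purified enzyme at 10nM; light output imaged.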
3T3 cytotox = Cytotoxic Profiling in NIH 3T3 Cell Line of Diverse Libraries Using Quantitative High-Throughput Screening; Potency, µM (series often up to 96.7 µM), without a hit: at the top dose activity change, negative = cytotoxicity, actives largely listed as inhibitors; actives 4.3% (n = 94,000); NIH 3T3 viability, CellTiter-Glo ATP luminescence, 48-72 h; AID 1345082, 2018; note: % is set by controls: 0 for no effect and ±100 for the full control effect; nearly all actives have a fitted effect of over 55% in size
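Viability of NIH 3T3 cells after 48 or 72 hr compound treatment at 37 °C was assessed by CellTiter-Glo, with luminescence imaged following a 10 min room-temperature step.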
HEK293 tox = Cytotoxic Profiling in HEK 293 Cell Line of Diverse Libraries Using Quantitative High-Throughput Screening; actives 6.6% (n = 94,000); HEK 293 viability, ATP luminescence (CellTiter-Glo), 48-72 h; Potency, µM (titrated, usually from 115 µM), without a hit: at the top dose activity change, negative = cytotoxicity, hits mostly inhibitors; note: % is set by controls: 0 for no effect and ±100 for the full control effect; nearly all actives have a fitted effect of over 60% in size
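CellTiter-Glo luminescence (cellular ATP) was read after 48 or 72 hr of compound exposure at 37 degree Celsius. Cells were HEK 293 plated at 250 cells/well.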
NPR1 antag = Natriuretic polypeptide receptor (hNpr1) antagonism - Primary qHTS; Potency, µM (series often up to 46.3 µM), without a hit: at the top dose activity change, negative = inhibition, most hits filed as inhibitors; AID 1347048, 2019; HEK293 hNpr1 GloSensor cGMP, ANP-stimulated luminescence; Atrial natriuretic peptide receptor 1 (Homo sapiens), P16066; actives 1.6% (n = 76,000); calls by dose curve; note: % is set by controls: 0 for no effect and ±100 for the full control effect; nearly all actives have a fitted effect of over 60% in size
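HEK293 cells stably expressing human Npr1 and cGMP GloSensor pGS-40F, loaded 2 h with 2% GloSensor reagent, given compound 30 min at room temperature. Luminescence read before and 20 min after 0.1 nM hNppA.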
FLuc SDR -ATP = Firefly luciferase (FLuc-C-HiBiT) SDR gain of signal screen - without ATP. shares compounds with FLuc inh-1. Purified FLuc-C-HiBiT, Nano-Glo HiBiT luminescence, no ATP. Potency, µM (doses to about 32.7 µM), without a hit: at the highest dose activation (signal gain), most hits filed as activators. actives 7.8% (n = 1,300); note: nearly all actives have a fitted effect of over 55% in size
FLuc SDR ATP = Firefly luciferase (FLuc-C-HiBiT) SDR gain of signal screen - plus ATP. purified FLuc-C-HiBiT + ATP, HiBiT complementation luminescence. shares compounds with FLuc inh-1. actives 8.7% (n = 1,300). Potency, µM (highest dose often 32.7 µM), for the others: at the highest dose activation (gain of signal), usual class: activators;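 note: signal reports ligand binding via conformational change of the enzyme rather than luciferase catalysis; % of control where 0% means no effect; nearly all actives have a fitted effect of over 55% in size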
FLuc inh-2 = Firefly luciferase (FLuc-C-HiBiT) enzymatic inhibition screen - Functional assay; actives 42% (n = 1,300); purified FLuc-C-HiBiT enzyme, luciferin luminescence; shares compounds with FLuc inh-1; Potency, µM (series often up to 32.7 µM), for inactives: at the top dose activity change, negative = inhibition, actives largely listed as inhibitors; AID 1963320, 2024; note: % is set by controls: 0 for no effect and ±100 for the full control effect; nearly all actives have a fitted effect of over 70% in size
Starred values were filed as active, the others as inactive; [ ] = dose if it differs, or a comment. Only some compounds are listed: those with a hit (about 11% of all), similar ones and a draw of the others. Unless noted, calls come from the whole dose curve; as a rule, active = well fitted curve in the direction sought with a large enough effect; inconclusive = small, poorly fitted or top-dose-only effect, or another doubt; inactive = no such curve, though single readings can be large; an effect the other way counts as inactive or inconclusive. Potency is the fitted concentration of half-maximal effect.

Screening COCCN1CCOc2nc(-c3cc(F)ccc3OC)ncc2C1=O returned FLuc inh-1 inactive, 3T3 cytotox inconclusive, HEK293 tox inconclusive and NPR1 antag 3%[70.6 µM].
Screening O=C1NCCCCCCN(C(=O)Nc2ccc3c(c2)OCCO3)[C@H]2CCC[C@@H]12 returned FLuc inh-1 1.1µM*, 3T3 cytotox -17%, HEK293 tox -9%, NPR1 antag inconclusive, FLuc SDR -ATP inconclusive, FLuc SDR ATP inconclusive and FLuc inh-2 3.5µM*.
`COc1ccc(-c2nc(Cn3c(-c4cccc(Cl)c4)nc(C)c(CCO)c3=O)c(C)o2)cc1` gave FLuc inh-1 inactive, 3T3 cytotox -18%, HEK293 tox -20% and NPR1 antag -3%.
For CCC1CCCCN1CCNC(=O)c1cc2c(s1)CN(C1CCCC1)C2 (centres undefined) the results were FLuc inh-1 inconclusive, 3T3 cytotox inconclusive, HEK293 tox inconclusive and NPR1 antag 5%.
COc1ccc(C(=O)N2CCC3(CC2)CC(CN2CCOCC2)N(C)C3)c(OC)n1 (centres undefined) was read as 3T3 cytotox -22% and HEK293 tox -13%.
Screening O=C(NCc1ccccc1)C1CCN(C(=O)c2ncn3c2COC(c2ccc(F)cc2)C3)CC1 (centres undefined) returned FLuc inh-1 inconclusive, 3T3 cytotox inactive, HEK293 tox 7% and NPR1 antag 5%.
For COc1ccc(Cc2nc3nccc(-c4ccc(OC)cc4F)n3n2)cc1 the results were FLuc inh-1 inactive, 3T3 cytotox -14%, HEK293 tox inconclusive and NPR1 antag 1%.
Screening O=C(Nc1cccc2ccccc12)O[C@@H]1CO[C@H]2[C@@H]1OC[C@@H]2n1nnnc1-c1ccc(-c2ccccc2)cc1 returned FLuc inh-1 inactive, 3T3 cytotox -3%, HEK293 tox -1% and NPR1 antag -1%.
Screening C#CCNC(=O)[C@@H]1Cc2cn(Cc3nccn3C)c3cccc(c23)[C@H](CC(C)C)N1 returned FLuc inh-1 inactive, 3T3 cytotox inconclusive, HEK293 tox inconclusive and NPR1 antag 2%[70.6 µM].
`CCCNc1cc(N2CCC(CCC(=O)O)CC2)ncn1` gave FLuc inh-1 40µM*, 3T3 cytotox 2%, HEK293 tox 4%, NPR1 antag 3%, FLuc SDR -ATP 15%, FLuc SDR ATP 9.9µM* and FLuc inh-2 7.9µM*.
`CN(C)C(=O)[C@@H]1CCCN1c1nccc(Nc2ccccc2Cl)n1` gave 3T3 cytotox -35%[138 µM] and HEK293 tox inconclusive.
For c1ccc(OCc2noc(CN3CCN(C(c4ccccc4)c4ccccc4)CC3)n2)cc1 the results were FLuc inh-1 inactive, 3T3 cytotox -8%, HEK293 tox inconclusive and NPR1 antag 3%.
For COc1cccc(N2CCN(C(=O)c3ccc4c(c3)C(O)CCCCCN4C)CC2)c1 (centres undefined) the results were FLuc inh-1 inactive, 3T3 cytotox inconclusive, HEK293 tox inconclusive and NPR1 antag -29%.
For Cn1cc(CN2CCC3(CC2)COc2ccccc2C(=O)N3)cn1 the results were FLuc inh-1 inactive, 3T3 cytotox -8%[138 µM], HEK293 tox -24%[172 µM] and NPR1 antag 17%[70.6 µM].
`CCn1c(C2CCCN(C(=O)Nc3ccc4c(c3)OCCO4)C2)nn(C)c1=O` (centres undefined) gave FLuc inh-1 6.3µM*, 3T3 cytotox 1%, HEK293 tox 8%, NPR1 antag -26%, FLuc SDR -ATP 25%, FLuc SDR ATP 18% and FLuc inh-2 inconclusive.
For CN1CC(=O)N(C2CNC2)Cc2c(NC3CCCC3)ncnc21 the results were 3T3 cytotox inconclusive and HEK293 tox 2%.
Cc1ccc(-c2cc3c(=O)n(CCNC(=O)c4cccc(C#N)c4)ccn3n2)c(C)c1 was read as FLuc inh-1 2µM*, 3T3 cytotox 35µM*, HEK293 tox 45µM*, NPR1 antag inconclusive, FLuc SDR -ATP inconclusive, FLuc SDR ATP inconclusive and FLuc inh-2 3.1µM*.
Screening CCN(CC)C(=O)[C@@H](C)C1CC[C@@]2(C)CC[C@H](NC(=O)c3ccncc3)[C@@H](C)[C@@H]2[C@H]1O (some centres undefined) returned FLuc inh-1 inactive, 3T3 cytotox inconclusive, HEK293 tox -18%[172 µM] and NPR1 antag 2%[70.6 µM].
For CCC1Oc2ccc(NC(=O)COc3ccccc3)cc2CN(Cc2ccccc2Cl)C1=O (centres undefined) the results were FLuc inh-1 inactive, 3T3 cytotox inconclusive, HEK293 tox inconclusive and NPR1 antag -13%.
Screening COc1ccc(-c2cc3nc4c(c(=O)n3[nH]2)CN(C(=O)Cc2ccccc2)CC4)cc1 returned FLuc inh-1 inconclusive, 3T3 cytotox -7%, HEK293 tox 3% and NPR1 antag 4%.
For COc1ccc(NC(=O)c2cccc3c2CCN3C(=O)c2ccc(F)cc2)cc1 the results were FLuc inh-1 inactive, 3T3 cytotox -1%, HEK293 tox 11% and NPR1 antag 3%.
For O=C(Nc1ccccc1)N1CCCC(c2nc(C3CCOCC3)no2)C1 (centres undefined) the results were FLuc inh-1 inactive, 3T3 cytotox -3%, HEK293 tox -5% and NPR1 antag -2%.
`Cc1ccc(C2Cn3nnc(C(=O)N4CCC(C(=O)NCc5ccccn5)CC4)c3CO2)cc1` (centres undefined) gave FLuc inh-1 11µM*, 3T3 cytotox inactive, HEK293 tox -4%, NPR1 antag -4%, FLuc SDR -ATP 11%, FLuc SDR ATP inconclusive and FLuc inh-2 inconclusive.
`COc1ccc2[nH]c3c(c2c1)CCNC31CCN(C(=O)c2cnc(C)cn2)CC1` gave FLuc inh-1 inactive, 3T3 cytotox -3%, HEK293 tox inconclusive and NPR1 antag 9%.
For CCC(C)NC(=O)C(NC(=O)c1ccc(C)cc1)C1CCN(C(=O)c2cccc(F)c2)CC1 (centres undefined) the results were FLuc inh-1 inactive, 3T3 cytotox -8%, HEK293 tox -22% and NPR1 antag 4%.
For Cn1ccnc1CN1C(=O)CO[C@H](c2ccc(NC(=O)Nc3ccccc3)cc2)[C@H]1CO the results were FLuc inh-1 10µM*, 3T3 cytotox 2%, HEK293 tox -4%, NPR1 antag 0%, FLuc SDR -ATP 18%, FLuc SDR ATP 13% and FLuc inh-2 inconclusive.
